Bioassay records (PubChem)
An excerpt weighted towards active compounds, which were near 8.1% of everything screened.
RORgamma inh = qHTS for inhibitors of ROR gamma transcriptional activity. Drosophila S2 Gal4-RORgamma UAS-luciferase reporter, 20 h. Potency, µM (titrated, usually from 53.6 µM), for the others: at the highest dose activity change, negative = inhibition, hits mostly inhibitors. 5.4% of 310,000 active. AID 2551, 2010; further: on the % scale 0 is the no-effect control and ±100 the full control effect; nearly all actives have a fitted effect of over 60% in size
Target sequence (P51450 whole entry, looked up, the tested form may be a part): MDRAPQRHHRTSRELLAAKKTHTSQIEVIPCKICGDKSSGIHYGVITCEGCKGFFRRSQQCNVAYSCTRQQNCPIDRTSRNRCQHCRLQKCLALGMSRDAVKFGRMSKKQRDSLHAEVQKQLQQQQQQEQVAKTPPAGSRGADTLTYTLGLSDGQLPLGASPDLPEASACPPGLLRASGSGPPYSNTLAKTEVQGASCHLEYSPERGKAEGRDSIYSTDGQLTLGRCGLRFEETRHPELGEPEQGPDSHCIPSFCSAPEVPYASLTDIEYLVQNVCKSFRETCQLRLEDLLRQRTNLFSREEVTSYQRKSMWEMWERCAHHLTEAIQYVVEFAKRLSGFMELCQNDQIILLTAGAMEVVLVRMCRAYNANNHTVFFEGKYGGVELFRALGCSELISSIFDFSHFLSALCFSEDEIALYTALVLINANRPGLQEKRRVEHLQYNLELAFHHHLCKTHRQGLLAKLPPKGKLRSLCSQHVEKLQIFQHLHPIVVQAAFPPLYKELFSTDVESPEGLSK
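Using a luciferase readout, inhibitors were identified by reduced reporter activity in Drosophila cells coexpressing a copper-inducible Gal4–ROR gamma fusion and UAS-driven Photinus luciferase, incubated 20 hr after 700 uM copper sulfate.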
Gal4-VP16 FLuc = VP16 counterscreen qHTS for inhibitors of ROR gamma transcriptional activity | Drosophila S2 Gal4-VP16 UAS-luciferase, luminescence, 20 h | Potency, µM (titrated, usually from 53.6 µM), for inactives: top-dose activity, negative = inhibition, hits mostly inhibitors | 3.5% of 310,000 active | AID 2546, 2010;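 further: Gal4-VP16 expression switched on by copper sulfate through the metallothionein promoter; on the % scale 0 is the no-effect control and ±100 the full control effect; nearly all actives have a fitted effect of over 50% in size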
Epigenetic derep = Quantitative High-Throughput Screen for Regulators of Epigenetic Control | Potency, µM (series often up to 53.9 µM), inactives show at the top dose GFP activation, most hits filed as activators | murine LDR cells, GFP reporter derepression, 30 h | 0.2% of 280,000 active | AID 1865, 2009; further: % of control where 0% means no effect; nearly all actives have a fitted effect of over 60% in size
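In this reporter-derepression format, murine cells bearing a silenced integrated CMV-GFP locus incubate with test compound (30 h, 37 C), then are washed and imaged; fluorescent objects of 20–120 um count as induced cells.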
PINK1 modulator = A Quantitative High throughput Screen to Identify Chemical Modulators of PINK1 Expression; PINK1 immunofluorescence, high-content cytometry, 24 h; Potency, µM (top dose mostly 76.6 µM), for inactives: at the top dose activation (PINK1 increase), actives largely listed as activators; 0.2% of 410,000 active; active means well fitted activation curve with a large enough effect; inconclusive means small, poorly fitted or top-dose-only effect; cell line not stated here; further: % of control where 0% means no effect; nearly all actives have a fitted effect of over 65% in size
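A stable cell line was treated with compounds at 5 concentrations for 24 hours, with CCCP as control. PINK1 levels and mitochondrial localization were measured by immunofluorescence with mitochondrial, cell and nuclear markers after fixation, read by laser-scanning cytometry.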
ClpP mod = qHTS Assay for Activators of ClpP. ATP-dependent Clp protease proteolytic subunit (Bacillus subtilis (strain 168)), P80244. purified B. subtilis ClpP, FRET peptide cleavage, 20 min. Potency, µM (titrated, usually from 57.5 µM), without a hit: at the highest dose activity change, negative = active. 1.9% of 340,000 active. AID 651965, 2013; active means well fitted falling curve with a large enough effect; inconclusive means small, poorly fitted or top-dose-only effect; inactive means no such curve, though single readings can be large or run the other way; further: the source files actives as falling curves though it sought activators and does not explain the sign; nearly all actives have a fitted effect of over 65% in size
Target sequence (P80244 whole entry, looked up): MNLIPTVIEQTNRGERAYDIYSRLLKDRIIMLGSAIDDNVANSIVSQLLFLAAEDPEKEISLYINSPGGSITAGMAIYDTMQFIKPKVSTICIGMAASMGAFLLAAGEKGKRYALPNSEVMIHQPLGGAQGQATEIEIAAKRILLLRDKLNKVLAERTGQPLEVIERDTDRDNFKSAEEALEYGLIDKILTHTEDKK
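Buffer: 100 mM Tris/HCl pH8, 100 mM KCl, 0.05% low protease BSA, 2.5% glycerol, 0.01% Tween-20. ClpP 10 microg/mL final; 20 min RT; delta FRET normalized to ADEP and DMSO controls.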
Sfp PPTase inh = qHTS Assay for Inhibitors of Bacillus subtilis Sfp phosphopantetheinyl transferase (PPTase); Biochemical Sfp PPTase activity, qHTS; Potency, µM, without a hit: largest response in the series, negative = inhibition, hits mostly inhibitors; 3.5% of 310,000 active; AID 1490, 2009;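 further: the enzyme is Sfp with the accession as filed and its product quenches rhodamine fluorescence; 0% = enzyme reaction without inhibitor and -100% = no enzyme wells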
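After 15 min at room temperature with compound, 15 nM Sfp received 5 uM rhodamine-CoA plus 12.5 uM BHQ-2-ybbR (50 mM Hepes pH 7.6, 10 mM MgCl2). Rate came from the fluorescence difference over 30 min, ex 525/em 598 nm.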
An asterisk follows results filed as active; ? = inconclusive; . = not tested or not shown; ! = not active in a repeat; [ ] = remark or other dose. Unless noted, the call rests on the fitted dose curve; in most records, active means well fitted curve in the direction sought with a large enough effect; inconclusive means small, poorly fitted or top-dose-only effect, or another doubt; inactive means no such curve, though single readings can be large; an effect the other way counts as inactive or inconclusive. Potency means the concentration at half of the fitted maximal effect.

SMILES | RORgamma inh | Gal4-VP16 FLuc | Epigenetic derep | PINK1 modulator | ClpP mod | Sfp PPTase inh
Cc1c(Cl)cccc1NC(=O)CSc1nc(=O)n(Cc2ccco2)c2c1CCC2 | . | . | 0% | -1% | -6% | .
Cc1cnc(SCc2ccccn2)nc1C1CCCN(C(=O)c2coc3c2C(=O)CCC3)C1 (centres undefined) | . | . | . | 0% | . | .
CC(=O)Nc1nnc(SCC(=O)c2ccc3c(c2)Cc2ccccc2-3)s1 | 32% | -2% | 2% | 2% | 4% | -7%
Cc1ccccc1/C=N/n1c(COc2ccccc2)n[nH]c1=S | 4.5µM* | ? | . | 15% | . | -11%
C#CCOC(=O)Nc1ccc(=O)n(Cc2c(Cl)cccc2Cl)c1 | 4% | -4% | 2% | . | 28µM* | ?
ON=C1c2cc(OCCN3CCCCC3)ccc2-c2ccc(OCCN3CCCCC3)cc21 | ? | -11% | . | -2% | 0% | -9%
CCOC(=O)c1c(NC(=O)CSc2cn(CCNC(=O)c3ccc(OC)cc3)c3ccccc23)sc2c1CCCC2 | . | . | 0% | 1% | -8% | .
COc1cccc2c1cc1c(=O)n(CC(=O)NC3CCCCC3)nc(C)n12 | -16% | -5% | 0% | 2% | 32µM* | 9%
O=C(CSS(=O)(=O)O)N1CCN(C(=O)c2ccoc2)CC1 | -11% | -6% | . | -1% | . | 16µM*
CC(=O)OCOC(=O)CN(CC(=O)OCOC(C)=O)c1ccccc1OCCOc1ccccc1N(CC(=O)OCOC(C)=O)CC(=O)OCOC(C)=O | . | . | 0% | . | . | 89µM*
CCCCC(C=O)CC (centres undefined) | 0% | -15% | . | . | . | .
O=C(C1CCC(Cn2c(=O)c3sccc3n(Cc3ccc(F)cc3)c2=O)CC1)N1CCOCC1 (centres undefined) | . | . | 1% | 1% | 1% | .
Cc1nnc(N(Cc2ccco2)C(=O)c2cccc(C#N)c2)s1 | 13µM* | 1% | -1% | 0% | 1% | 11%
COc1ccc(/C=C(\NC(=O)c2ccccc2)C(=O)N/N=C/c2cccnc2)cc1 | ? | -5% | -2% | -1% | -2% | 2%
CCC(C)NC(=O)CCCc1nnc2n(CC(C)C)c(=O)c3sccc3n12 (centres undefined) | . | . | 0% | 0% | -5% | .
S=C(Nc1cccnc1)Nc1cccc2cnccc12 | -17% | -16% | 4% | 2% | . | 11µM*
S=c1[nH]nc(COc2ccccc2)n1/N=C/c1ccc(Cl)cc1 | ? | -16% | . | 9% | . | -28%
Cc1ccc(S(=O)(=O)N2CCOCC2)cc1C(=O)NC(=S)N1CC(C)CC(C)C1 (centres undefined) | 1.6µM* | 5µM* | -1% | -1% | 0% | 11%
COc1cc2c(cc1OC)CN(C(=O)[C@@H]1C[C@H](NCc3cn(C)c4ccccc34)CN1C1Cc3ccccc3C1)CC2 | . | . | . | 6% | . | .
Cn1c2ccccc2c2c(C(=O)N3CCN(c4ccccn4)CC3)cn(C3CCCC3)c(=O)c21 | -11% | -19% | 0% | 5% | 32µM* | -3%
CN(O)/C=C1\C(=O)Nc2ccccc21 | 10% | -1% | -1% | 0% | -2% | 50µM*
Fc1cccc(CO/N=C/c2c(-c3ccccc3)nc3ccc(Cl)cn23)c1 | 5% | 8% | 0% | 5% | ? | -8%
CN(C)c1cc2c3ccccc3ccc2c2ccccc12 | . | . | . | 4% | 4% | .
COc1ccc(CCNC(=O)c2cc3c(=O)n4cccc(C)c4nc3n(Cc3ccco3)c2=N)cc1OC | 1.6µM* | 1.1µM* | . | 11% | . | -5%
O=C(C[n+]1ccc(-c2nnc3n2CCC3)cc1)c1ccc(Cl)c(Cl)c1 | -7% | -20% | 0% | 1% | 28µM* | 5%
SMILES | RORgamma inh | Gal4-VP16 FLuc | Epigenetic derep | PINK1 modulator | ClpP mod | Sfp PPTase inh
Nc1ccccc1C(=O)CC(N)C(=O)O (centres undefined) | 13µM* | 28µM* | 0% | 0% | . | 100µM*!
Oc1c(C(c2ccccc2)N2CCC3(CC2)OCCO3)sc2nc(-c3ccco3)nn12 (centres undefined) | . | . | 0% | 0% | -4% | .
CCc1ccc(S(=O)(=O)/N=C2\C=C(Nc3cccc(C(=O)O)c3)C(=O)c3ccccc32)cc1 | 11µM* | ? | . | -2% | . | -18%
O=C(O)c1ccccc1NC(=O)N1c2ccccc2Sc2ccccc21 | . | . | -2% | 4% | 4% | .
CCOc1ccc(N=Cc2c(C)[nH]n(-c3nc4ccccc4[nH]3)c2=O)cc1 | 14µM* | ? | 0% | 15% | -2% | -9%
COc1ccc(C(=O)NCc2n[nH]c(=S)n2-c2ccccc2)cc1OC | -34% | -5% | 0% | 1%[38.3 µM] | -2% | 56µM*
CCOc1ccc(NS(=O)(=O)c2ccc3c4c(cccc24)C(=O)N3)cc1 | . | . | -1% | 2% | 0% | .
Cc1ccc(Cl)cc1NC1=C/C(=N\S(=O)(=O)c2cccs2)c2ccccc2C1=O | -92% | 5µM* | 0% | -2% | 1% | -4%
O=C(O)c1cc2cc(OCc3ccccc3)ccc2[nH]1 | 40% | 8% | 1% | 2%[38.3 µM] | 28µM* | -2%
Cc1cccc(C(=O)N2CCNC(=O)C2CC(=O)Nc2ccc(F)cc2)c1 (centres undefined) | . | . | 0% | 1% | 0% | .
COC(=O)CNc1n[nH]c(=S)[nH]c1=O | -18% | -1% | 0% | -1% | -2% | 50µM*
Cc1cc(C)n(-c2nc3ccccc3c(=O)n2OCC(=O)OCc2ccccc2)n1 | 0.56µM* | 2.5µM* | 1% | 10% | -1% | -10%
O=C(NC1=NCCS1)c1ccccc1OCc1ccccc1Cl | 10µM* | ? | 2% | -2% | 0% | 3%
NS(=O)(=O)c1ccc(NC(=S)Nc2nn(Cc3ccc(Cl)cc3Cl)cc2Cl)cc1 | 6.3µM* | 6.3µM* | 2% | 2% | -3% | 8%
Cc1ccccc1OCC(=O)NC(=S)Nc1ccccc1N1CCN(S(C)(=O)=O)CC1 | 10µM* | ? | . | 1% | -1% | 16%
COc1ccc(N2CCN(CCNC(=O)CCCn3c(=O)[nH]c4cc(Cl)ccc4c3=O)CC2)cc1 | -6% | -9% | 0% | 0% | 28µM* | 3%
COC(=O)c1sc(NC(=O)c2ccc(Cn3cc(Cl)cn3)o2)c(C#N)c1C | 11% | -7% | -1% | 1% | -2% | 16µM*
CC(=O)c1ccc(-c2cc(F)cc3c2OC(CNC(=O)c2ccc[n+]([O-])c2)C3)s1 (centres undefined) | . | . | . | 0% | . | .
COc1ccc(CN2CCN(Cc3ccco3)CC2)c(OC)c1 | 32% | 10% | . | -1% | -1% | 56µM*
